From PubChem BioAssay
SMN2 splice enh: qHTS Assay for Enhancers of SMN2 Splice Variant Expression | HEK293 SMN2-luciferase splicing reporter, luminescence, 30-36 h | Potency, µM (highest dose often 46.1 µM), actives largely listed as activators | 210,000 compounds, 2.8% hits; also: nearly all actives have a fitted effect of over 55% in size
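qHTS luciferase splicing reporter: luminescence rises when SMN2 exon 7 is included in transfected HEK293 cells. Compound exposure lasted 30-36 h at 37C, with 4.5 mM final sodium butyrate as control, followed by a ONE-Glo read.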
ELG1 genotoxic: qHTS screen for small molecules that induce genotoxicity in human embryonic kidney (HEK293T) cells expressing luciferase-tagged ELG1; AID 504466, 2011; HEK293T ELG1-luciferase reporter, luminescence, 16 h; 330,000 compounds, 1.3% hits; Potency, µM (top dose mostly 46 µM), actives largely listed as activators; also: nearly all actives have a fitted effect of over 60% in size
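ELG1-luciferase HEK293T cells, 2,000/well; compound pinned in; 16 hr, 37 °C, 5% CO2; ONE-Glo, 30 min RT; luminescence on CCD imager.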
NPC1 prom act: qHTS Assay for NPC1 Promoter Activators; Huh7 NPC1 promoter luciferase reporter, 24 h; AID 485313, 2010; Potency, µM (highest dose often 9.22 µM), actives largely listed as activators; 320,000 compounds, 2.4% hits; also: nearly all actives have a fitted effect of over 60% in size
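Stable NPC1-promoter luciferase Huh7 line; cpd (DMSO) 24 h, 37 °C, 5% CO2; Amplite luciferase reagent 10 min RT; luminescence readout. qHTS format.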
Rab9 promoter act: qHTS Assay for Rab9 Promoter Activators. Huh7 Rab9 promoter-luciferase reporter, luminescence, 24 h. Potency, µM (titrated, usually from 9.22 µM), most hits filed as activators. 320,000 compounds, 2.8% hits. AID 485297, 2010; also: nearly all actives have a fitted effect of over 60% in size
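Huh7 cells stably carrying a Rab9 promoter-luciferase reporter, 1500 cells per well in OP-MEM I with 10% FBS, treated with compound 24 hours at 37C. Luciferase activity read by luminescence after 10 minutes with Amplite reagent.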
FLuc counter: qHTS profiling assay for firefly luciferase inhibitor/activator using purifed enzyme and Km concentrations of substrates (counterscreen for miR-21 project); purified FLuc, Km substrates, luminescence inhibition; Luciferin 4-monooxygenase (Photinus pyralis), P08659; Potency, µM (doses to about 57.5 µM), hits mostly inhibitors; 360,000 compounds, 6.9% hits; AID 588342, 2011; also: nearly all actives have a fitted effect of over 55% in size
Target sequence (P08659 whole entry, looked up): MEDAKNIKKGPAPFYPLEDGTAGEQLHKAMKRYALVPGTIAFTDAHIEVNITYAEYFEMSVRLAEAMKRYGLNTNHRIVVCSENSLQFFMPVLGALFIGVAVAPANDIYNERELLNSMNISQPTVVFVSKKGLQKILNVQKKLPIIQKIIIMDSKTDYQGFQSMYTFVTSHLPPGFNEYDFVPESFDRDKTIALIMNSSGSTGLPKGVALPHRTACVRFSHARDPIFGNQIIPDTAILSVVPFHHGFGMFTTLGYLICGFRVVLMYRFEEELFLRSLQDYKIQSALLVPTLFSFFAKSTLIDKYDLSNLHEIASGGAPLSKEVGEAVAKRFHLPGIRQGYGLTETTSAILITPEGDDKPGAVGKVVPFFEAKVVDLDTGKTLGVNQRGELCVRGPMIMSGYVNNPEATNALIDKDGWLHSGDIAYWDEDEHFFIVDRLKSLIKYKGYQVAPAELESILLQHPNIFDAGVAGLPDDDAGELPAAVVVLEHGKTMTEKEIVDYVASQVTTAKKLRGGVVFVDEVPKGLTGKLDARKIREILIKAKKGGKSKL
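Purified P. pyralis luciferase (10nM final) with 10uM D-luciferin and 10uM ATP (Km levels) in 50mM Tris acetate pH 7.5, 10mM Mg acetate, 0.01% Tween-20, 0.05% BSA; qHTS 6-point titration, ~60 µM downward; luminescence read.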
Numbers stand for hits; n = inactive; u = inconclusive; x = no result given; [ ] = another dose, or the depositor's remark. Only some compounds are listed: those with a hit (about 7.4% of all), similar ones and a draw of the others. Calls follow the shape of the dose curve; as a rule, active = well fitted curve in the direction sought with a large enough effect; inconclusive = small, poorly fitted or top-dose-only effect, or another doubt; inactive = no such curve, though single readings can be large; an effect the other way counts as inactive or inconclusive.

SMILES	SMN2 splice enh	ELG1 genotoxic	NPC1 prom act	Rab9 promoter act	FLuc counter
O=C(Nc1ccc2c(c1)OCO2)c1c(F)c(F)c(F)c(F)c1F	n	n	n	n	n[2.3 µM]
CCc1cnc2c(c1SCC(=O)NCc1ccc(C)cc1)c(=O)n(C)c(=O)n2C	x	x	x	x	n
O=C(Nc1ccc(NC(=O)c2ccco2)c(Cl)c1)c1ccccc1	x	u	n	u	u
Cc1cc(C(=O)CSc2nncs2)c(C)n1Cc1ccco1	n	u	0.631µM	0.708µM	4.78µM
C=CCn1c(SCC(=O)NCC)nnc1-c1cc2c(s1)CCC(CC)C2 (stereo unspecified)	u	u	n	n	12µM
CC(C)NC(=O)NC(=O)COc1ccc(Br)cc1Br	2.5µM	3.3µM	1µM	2µM	1.2µM
CC(C)Cn1c(-c2cccc(Br)c2)nc2ccccc21	n	x	x	x	n
O=C(N/N=C/c1cccc2nccnc12)c1ccccc1O	x	n	n	n	11µM
N/C(=N\OC(=O)c1ccc(Cl)cc1Cl)c1ccncc1	x	9.2µM	1.6µM	1.8µM	1.9µM
CC(C)CC(=O)N/C(N)=N/c1nc2ccccc2o1	x	u	1.6µM	1.4µM	8.5µM
Cc1ccc(NC(=O)c2ccc(OC(=O)C(C)Oc3ccc(Cl)cc3C)cc2)cc1 (stereo unspecified)	8.91µM	u	4.47µM	1.78µM	n
O=c1[nH]c(COc2ccc(Cl)cc2Br)nc2ccccc12	x	u	2.8µM	2.8µM	6µM
CCN(CC)c1ccc(/C=N/NC(=O)c2nnn(-c3nonc3N)c2C(C)C)c(O)c1	x	n	n	n	19µM
O=C(Cn1cc(SCc2ccccc2Cl)c2ccccc21)N1CCOCC1	18µM	n	u	u	12µM
Cc1ccc(-c2nnc(Nc3ccc(F)cc3)c3ccccc23)cc1S(=O)(=O)N1CCN(C)CC1	n	x	x	x	n
CCOC(=O)C1CCCN(C(=O)CSCc2ccccc2)C1 (stereo unspecified)	n	n	u	n	u
Cc1ccccc1-c1nc2cc(NC(=O)C3CC3)ccc2o1	x	4.6µM	0.45µM	0.5µM	1.7µM
COc1ccc(NC(=O)Cc2nnc(SCC(=O)Nc3nccs3)n2C)cc1	x	n	n	n	15µM
Cc1cc(C(=O)N/N=C/c2c(C)nn(-c3ccccc3)c2Cl)n[nH]1	x	u	n	u	7.6µM
O=C(O)C1CCCCN1C(=O)c1cc2c(s1)CCCCC2 (stereo unspecified)	x	n	n	n	x
COc1cccc(NC(=O)NCCC2=CCCCC2)c1	14.1µM	u	3.55µM	4.47µM	15.1µM
COc1ccc(NC(=O)CN2C(=O)NC(C)(c3ccccc3)C2=O)cc1Cl (stereo unspecified)	x	n	n	n	21µM
COc1ccccc1NC(=O)c1ccc(-c2ccc(Br)cc2)o1	n	n	n	n	8.49µM
Cc1cc(/C=N/NC(=O)c2cccc(N(C)C)c2)c(C)n1-c1cc(C(=O)O)cc(C(=O)O)c1	u	u	n	u	24µM
C/C(=N\NC(=O)c1nnn(-c2nonc2N)c1C(C)C)c1ccncc1	x	n	n	n	n
SMILES	SMN2 splice enh	ELG1 genotoxic	NPC1 prom act	Rab9 promoter act	FLuc counter
Cc1cccc(C#Cc2ccccc2)n1	12.6µM	8.2µM	5.8µM	5.01µM	6.01µM
COC(=O)[C@]1(C)N[C@H](CN(C)S(=O)(=O)c2ccc(OC(F)(F)F)cc2)[C@@H]2C(=O)N(C)C(=O)[C@@H]21	x	n	x	x	x
Cc1cc(O)ccc1Nc1nc(-c2cccnc2)cs1	x	n	u	n	6µM
CC(=O)c1sc(-c2ccc(Cl)cc2)nc1C	n	u	n	u	u
O=C(Cn1c(=O)n(-c2ccc(F)c(Cl)c2)c(=O)c2sc3ccccc3c21)NC1CCCCC1	n	x	x	x	n
COc1ccc(N(CC(=O)NCCc2ccccc2)C(=O)c2csnn2)cc1	x	n	n	n	n
COc1ccc2c(c1)c1c(c(=O)n(-c3ccccc3C)c(=O)n1CC(N)=O)n2C	x	x	x	x	n
CN(C)c1ccc(N=Nc2nc3ccccc3n2C)cc1	x	n	n	u	0.019µM
CCOC(=O)C1CCN(C(=O)c2ccc(-n3ccc4ccccc43)s2)CC1	x	x	x	x	n
CCOc1ccc(OCC(=O)OCC(=O)NNC(=O)c2ccc([N+](=O)[O-])cc2)cc1	x	n	n	n	n
C/C(=N\NC(=O)COc1ccc(C(C)(C)C)cc1)c1ccc2c(c1)OCCO2	n	n	n	n	19µM
CN(C)C(CNC(=O)CCNS(=O)(=O)c1ccccc1C(F)(F)F)c1ccccc1 (stereo unspecified)	x	n	n	n	n
CC(C)n1nnnc1SCC(=O)Nc1ccc2c(c1)OCCO2	x	u	3.2µM	u	17µM
CN(C)c1ccc(NC(=S)NCC2CCCO2)cc1 (stereo unspecified)	13µM	u	n	n	u
CCC1CCCCN1CCCNC(=O)c1ccc2c(c1)N(Cc1cccc(C)c1)C(=O)c1ccccc1S2(=O)=O (stereo unspecified)	n	x	x	x	n
CC(=O)c1c(C)[nH]c(C(=O)Nc2nccs2)c1C	13µM	u	u	2.8µM	24µM
COc1cc(CC(=O)OCC(=O)NC2CCCCCC2)cc(OC)c1OC	x	n	x	x	x
Cc1cccc(N=C2NN=C(c3ccccc3F)CS2)c1C	n	n	u	u	19µM
O=C(c1ccco1)N1CCN(S(=O)(=O)c2cccc(C(F)(F)F)c2)CC1	n	n	n	n	n
COc1ccc(Cn2c(SCc3ccc(C(=O)NCc4ccc(C)cc4)cc3)nc3cccnc32)cc1	n	x	x	x	u
Cc1cc(Nc2ccccc2O)c2ccccc2n1	x	n	n	n	n
CCOC(=O)C1=C(C)NC(C)=C(C(=O)OCC)C1/C=C/c1ccccc1	n	u	n	n	n
COc1ccc(CCn2c(=O)c3cccnc3n(CC(=O)Nc3c(C)cccc3C)c2=O)cc1OC	n	x	x	x	n
C=CCn1c(CCCOc2ccc(Cl)cc2Cl)nnc1SCC(=O)Nc1nccs1	n	n	n	n	13.5µM
O=S(=O)(c1ccc(N=C2NN=C(c3cc(F)ccc3F)CS2)cc1)N1CCOCC1	x	n	n	n	n
SMILES	SMN2 splice enh	ELG1 genotoxic	NPC1 prom act	Rab9 promoter act	FLuc counter
CC(=O)c1cccc(-n2nnnc2SCC(=O)Nc2cc(C)on2)c1	x	n	n	n	n
O=C(Nc1ccccc1)c1cc2ccccc2o1	13µM	u	2.8µM	1.6µM	1.2µM
CCc1ccc(-c2cc(C)no2)cc1S(=O)(=O)N1CCN(c2ccc(F)cc2)CC1	x	n	n	n	n
CC(=O)Nc1c(O)nc(SCC(=O)Nc2cccc(C)c2)[nH]c1=O	n	n	n	n	n
COc1ccccc1C(=O)NCCC(=O)NC(C)c1ccc(-n2ccnc2)cc1 (stereo unspecified)	x	n	n	n	n
O=C(COC(=O)c1nc(Cl)ccc1Cl)c1ccc(Cl)s1	n	n	n	n	u
